# Screening data deposited in PubChem by National Center for Advancing Translational Sciences (NCATS).
# MCF10A rereplic: DNA re-replication induction in MCF 10a cells; MCF 10A DNA re-replication, Hoechst nuclear intensity, 48 h; 350,000 compounds, 2.9% hits; Potency, µM (series often up to 46.1 µM), most hits filed as activators; further: nearly all actives have a fitted effect of over 50% in size
# SW480 rereplic: DNA re-replication induction in SW480 cells | Potency, µM (series often up to 46.1 µM), actives largely listed as activators | SW480 DNA re-replication, Hoechst DNA content imaging, 48 h | 340,000 compounds, 1.8% hits; further: nearly all actives have a fitted effect of over 55% in size
#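 Per well, 250 cells were exposed to pinned compound for 48 hr. Nuclear DNA was visualised with Hoechst (40 min, 37 C) and total object intensity recorded by fluorescence scanning.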
# KB-3-1 cytotox: KB-3-1 parental cell cytotoxicity. KB-3-1 viability, CellTiter-Glo ATP luminescence, 72 h. Potency, µM (top dose mostly 46.1 µM), hits mostly cytotoxic. 400,000 compounds, 1.4% hits; further: nearly all actives have a fitted effect of over 60% in size
#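 Parental KB-3-1 viability, qHTS format: 72 h compound exposure, 37 °C; CellTiter-Glo; media-only wells and DMSO plates as controls; concentration-effect fits on corrected data.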
# ELG1 DNA repair: blocks ELG1-dependent DNA repair in HEK293T cells | HEK293T ELG1-luciferase reporter, luminescence, 16 h; DNA damage induced by 5-fluorouridine | Potency, µM (top dose mostly 46.1 µM), most hits filed as inhibitors | AID 504467 | 330,000 compounds, 2.3% hits; further: nearly all actives have a fitted effect of over 55% in size
#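 Reporter activity after DNA damage by 5-fluorouridine is monitored. Compound-treated cells incubate 16 hr at 37 °C, then ONE-Glo is added for 30 min before luminescence reading.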
# KB-V1 cytotox: KB-V1 MDR subline cytotoxicity; KB-V1 MDR cells viability, CellTiter-Glo, 72 h; Potency, µM (series often up to 46.1 µM), hits mostly cytotoxic; 400,000 compounds, 3.4% hits; further: nearly all actives have a fitted effect of over 60% in size
#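 Luminescent ATP read-out (CellTiter-Glo, 10 min) measures survival of drug-selected KB-V1 MDR cells after 72 h, 37 degrees C compound exposure. Medium: phenol-red-free DMEM, 10% FBS. Values from fitted concentration-response curves.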
# Numbers stand for hits; . = inactive; ? = inconclusive; / = not tested or not shown; [ ] = another dose, or the depositor's remark. Rows were chosen to be rich in hits. Some 8.1% of all compounds tested hit in one or more screens of this group. The call rests on the fitted dose curve; in most records, active means well fitted curve in the direction sought with a large enough effect; inconclusive means small, poorly fitted or top-dose-only effect, or another doubt; inactive means no such curve, though single readings can be large; an effect the other way counts as inactive or inconclusive.
SMILES,MCF10A rereplic,SW480 rereplic,KB-3-1 cytotox,ELG1 DNA repair,KB-V1 cytotox
CCOc1ccc(Br)cc1C(=O)N/N=C/c1cccc(C)n1,18µM,.,.,?,.
COc1ccc(N=C2NC(=O)/C(=C/c3ccc(O)c(OC)c3)S2)cc1,?,23µM,?,?,?
O=C(Cn1cnc2ccccc21)Nc1cccc([N+](=O)[O-])c1,.,.,.,?,.
Cc1ccc(/C=N/NC(=O)c2c(C)nc3ccc(Br)cn23)cc1,?,1.46µM,1.46µM,.,1.3µM
COc1ccc(/C=N/NC(=O)c2cc(-c3ccc4c(c3)OCO4)n[nH]2)cc1OC,.,.,.,15µM,.
CC1(C)CC(=O)C=C(NCc2ccccc2)C1,.,.,.,.,.
c1ccc(-c2nc(SCC3CCCCO3)n[nH]2)cc1 (configuration not stated),/,/,?,/,.
O=C(Nc1ccc(Cl)c(S(=O)(=O)N2CCOCC2)c1)C1CCCC1,.,.,.,.,.
CCN1CC2=C(OC(N)=C(C#N)C2c2cccs2)/C(=C/c2cccs2)C1 (configuration not stated),?,?,.,16µM,?
Cc1ccc(-n2ncc3c(NNC(=O)Cc4ccccc4)ncnc32)cc1,23.1µM,.,.,.,?
CN(C)C1CN(Cc2cn(Cc3ccc(F)cc3)nn2)S(=O)(=O)C1 (configuration not stated),/,/,.,/,.
COc1ccc(NC(=S)NCCSc2ccc(C)cc2)c(OC)c1,?,.,.,/,.
O=C(Nc1ccc(F)cc1)c1ccc(CN2CCc3ccccc3C2)cc1,.,.,?,.,5.8µM
Cc1nn(-c2ccccc2)c2nc(C(F)(F)F)[nH]c(=O)c12,.,.,.,.,.
O=C(Nc1ccc(C(=O)N2CCCCC2)cc1)c1ccc([N+](=O)[O-])cc1,.,.,.,?,?
Cc1ccccc1NC(=O)/C(C#N)=C/c1ccc(-c2ccc(Cl)c(C(=O)O)c2)o1,.,.,.,?,.
CCOc1ccc2c(c1)C(=NNC(=O)c1ccccn1)c1cc(OCC)ccc1-2,.,.,.,/,.
CN(C)c1ccc(-c2nn3c(-c4cc(-c5ccccc5)n[nH]4)nnc3s2)cc1,/,/,?,/,.
N#Cc1cc2c(nc1SCC(=O)Nc1sc3c(c1C#N)CCC3)CCCCCC2,3.3µM,?,.,?,.
COc1ccc2cc(C(=O)NCc3ccc4c(c3)CCN4C(=O)c3ccc(F)cc3)[nH]c2c1,/,/,.,/,.
Cc1cccc(C)c1NC1=NC2(CCCCC2)N=C(N)N1,.,.,.,.,.
CC(=O)Nc1sc(/C(C#N)=C/c2ccc(Cl)c(Cl)c2)nc1-c1ccc(C)cc1,1.8µM,?,.,.,.
Cc1noc(C)c1NC(=O)Nc1ccc2c(c1)CC(=O)N([C@@H](C)CO)C[C@@H](C)[C@@H](CN(C)C(=O)Nc1cccc3ccccc13)O2,.,.,.,.,.
Cc1sc(NC(=O)c2ccco2)c(C(c2ccc(F)cc2)N2CCN(C)CC2)c1C (configuration not stated),?,.,.,.,.
c1ccc(-n2cnnc2SCc2nc3ccccc3s2)cc1,?,.,.,?,21µM
SMILES,MCF10A rereplic,SW480 rereplic,KB-3-1 cytotox,ELG1 DNA repair,KB-V1 cytotox
COc1ccc(C2C(C(=O)Nc3ccccc3)=C(C)Nc3nc(-c4ccccc4Cl)nn32)cc1OC (configuration not stated),/,/,.,/,.
Cc1ccc(C)c(OCCNc2ncccc2[N+](=O)[O-])c1,.,.,.,.,.
O=C(Nc1nccs1)c1cc2c(s1)-c1ccccc1OC2,9.2µM,16.4µM,?,?,.
CC1(C)CC(NC(=O)c2coc(=O)c(Br)c2)CC(C)(C)N1,18.4µM,?,16.4µM,?,.
CCOC(=O)C(=Cc1cc(=O)c(OC)co1)C(=O)OCC,1.64µM,?,4.61µM,5.8µM,?
NC(=O)NC(=O)CN1c2cccc3cccc(c23)S1(=O)=O,.,.,.,.,.
O=C(COC(=O)c1ccc(NS(=O)(=O)c2cccs2)cc1)NCc1ccco1,9.2µM,?,18µM,.,?
NCc1cn(Cc2ccccc2)nc1-c1ccccc1,/,/,.,/,.
COc1ccc2c(c1)c(C(C)=O)c(C)n2-c1ccccc1,.,.,.,?,?
[O-][n+]1c2c(c3c4non(O)c4ccc31)CCCC2,.,.,.,23µM,.
Cc1ccc2c(c1)C(=O)N1[C@H]3c4cc(Cl)ccc4OC[C@@H]3[C@H](c3ccccc3)[C@]1(C)C(=O)N2,10µM,?,?,.,.
CC(C)(C)C1CCc2c(sc(NC(=O)c3cc4ccccc4c(=O)o3)c2C(N)=O)C1 (configuration not stated),/,/,.,/,.
Cc1sc2ncnc(NCC(c3ccco3)N(C)C)c2c1C (configuration not stated),.,.,.,?,18µM
O=S(=O)(Nc1c(S(=O)(=O)c2ccccc2)c2nc3ccccc3nc2n1C1CCCCC1)c1ccccc1,2.9µM,.,.,.,.
C=CCn1c(-c2cccn(Cc3ccccc3)c2=O)n[nH]c1=S,.,.,.,.,.
Cc1c(C#N)c(NC(=O)CCl)n(Cc2ccccc2)c1C,?,?,10.3µM,?,?
CSCC[C@H](NC(=O)c1cccc(S(=O)(=O)N2CCCCCC2)c1)c1nc2ccccc2[nH]1,.,?,?,23µM,.
Cn1c(SCC(=O)Nc2cc(Cl)cc(Cl)c2)nnc1-c1ccc2nonc2c1,18µM,18µM,.,.,?
C=CCSc1nc(-c2ccc3c(c2)OCO3)cc(C(F)(F)F)c1C#N,.,7.3µM,.,.,.
COc1ccccc1NS(=O)(=O)c1cccc(-n2c(O)c(C=Nc3ccccc3C(=O)O)c3ccccc3c2=O)c1,.,.,.,?,.
Cc1ccccc1N=C1SCC(=O)N1Cc1ccccc1,.,.,.,.,?
O=C(CSc1n[nH]c(-c2ccncc2)n1)Nc1ccccc1C(F)(F)F,.,.,.,.,.
O=Cc1ccc(N2N=C(c3ccccc3)CC2c2ccccc2)cc1 (configuration not stated),?,?,.,.,.
CN1C(=O)c2cccc3c(N(C)C)ccc(c23)C1=O,.,.,.,?,12µM
CC(C)N(C)Cc1nnnn1CC(=O)NCCc1cccc(C(F)(F)F)c1,.,.,.,.,.
O=C(NCc1cccs1)c1csc(COCCO)n1,/,/,.,/,.
COc1cccc(NC(=O)c2cc(-c3ccco3)nc3ccccc23)c1,.,.,.,/,?
O=C1/C(=C/c2cccnc2)CC/C1=C\c1cccnc1,?,.,?,?,.
